Reference: PubChem BioAssay AID449739 (Vanderbilt High Throughput Screening Facility, 2010)
Screen size: about 100,000 compounds; about 4,200 (4.2%) were called active.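 Rule for the calls: active = single-dose well whose peak fluorescence ratio is a statistical outlier from its plate by either plate-standardised score or position-corrected B-score; inactive = the rest.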 The entries come from a sample that favours actives as a whole.

These molecules were tested against Voltage-dependent T-type calcium channel subunit alpha-1H (Homo sapiens) (UniProt O95180) (assay: Cav3.2 calcium influx blockers – cell-based, Fluo-4 calcium fluorescence, FDSS, MLSMR library, primary screen (AID 449739)). Conditions: Cav3.2-expressing cells, at 10 µM, hits give low values.
Sequence of Voltage-dependent T-type calcium channel subunit alpha-1H (Homo sapiens) (O95180 whole entry, looked up): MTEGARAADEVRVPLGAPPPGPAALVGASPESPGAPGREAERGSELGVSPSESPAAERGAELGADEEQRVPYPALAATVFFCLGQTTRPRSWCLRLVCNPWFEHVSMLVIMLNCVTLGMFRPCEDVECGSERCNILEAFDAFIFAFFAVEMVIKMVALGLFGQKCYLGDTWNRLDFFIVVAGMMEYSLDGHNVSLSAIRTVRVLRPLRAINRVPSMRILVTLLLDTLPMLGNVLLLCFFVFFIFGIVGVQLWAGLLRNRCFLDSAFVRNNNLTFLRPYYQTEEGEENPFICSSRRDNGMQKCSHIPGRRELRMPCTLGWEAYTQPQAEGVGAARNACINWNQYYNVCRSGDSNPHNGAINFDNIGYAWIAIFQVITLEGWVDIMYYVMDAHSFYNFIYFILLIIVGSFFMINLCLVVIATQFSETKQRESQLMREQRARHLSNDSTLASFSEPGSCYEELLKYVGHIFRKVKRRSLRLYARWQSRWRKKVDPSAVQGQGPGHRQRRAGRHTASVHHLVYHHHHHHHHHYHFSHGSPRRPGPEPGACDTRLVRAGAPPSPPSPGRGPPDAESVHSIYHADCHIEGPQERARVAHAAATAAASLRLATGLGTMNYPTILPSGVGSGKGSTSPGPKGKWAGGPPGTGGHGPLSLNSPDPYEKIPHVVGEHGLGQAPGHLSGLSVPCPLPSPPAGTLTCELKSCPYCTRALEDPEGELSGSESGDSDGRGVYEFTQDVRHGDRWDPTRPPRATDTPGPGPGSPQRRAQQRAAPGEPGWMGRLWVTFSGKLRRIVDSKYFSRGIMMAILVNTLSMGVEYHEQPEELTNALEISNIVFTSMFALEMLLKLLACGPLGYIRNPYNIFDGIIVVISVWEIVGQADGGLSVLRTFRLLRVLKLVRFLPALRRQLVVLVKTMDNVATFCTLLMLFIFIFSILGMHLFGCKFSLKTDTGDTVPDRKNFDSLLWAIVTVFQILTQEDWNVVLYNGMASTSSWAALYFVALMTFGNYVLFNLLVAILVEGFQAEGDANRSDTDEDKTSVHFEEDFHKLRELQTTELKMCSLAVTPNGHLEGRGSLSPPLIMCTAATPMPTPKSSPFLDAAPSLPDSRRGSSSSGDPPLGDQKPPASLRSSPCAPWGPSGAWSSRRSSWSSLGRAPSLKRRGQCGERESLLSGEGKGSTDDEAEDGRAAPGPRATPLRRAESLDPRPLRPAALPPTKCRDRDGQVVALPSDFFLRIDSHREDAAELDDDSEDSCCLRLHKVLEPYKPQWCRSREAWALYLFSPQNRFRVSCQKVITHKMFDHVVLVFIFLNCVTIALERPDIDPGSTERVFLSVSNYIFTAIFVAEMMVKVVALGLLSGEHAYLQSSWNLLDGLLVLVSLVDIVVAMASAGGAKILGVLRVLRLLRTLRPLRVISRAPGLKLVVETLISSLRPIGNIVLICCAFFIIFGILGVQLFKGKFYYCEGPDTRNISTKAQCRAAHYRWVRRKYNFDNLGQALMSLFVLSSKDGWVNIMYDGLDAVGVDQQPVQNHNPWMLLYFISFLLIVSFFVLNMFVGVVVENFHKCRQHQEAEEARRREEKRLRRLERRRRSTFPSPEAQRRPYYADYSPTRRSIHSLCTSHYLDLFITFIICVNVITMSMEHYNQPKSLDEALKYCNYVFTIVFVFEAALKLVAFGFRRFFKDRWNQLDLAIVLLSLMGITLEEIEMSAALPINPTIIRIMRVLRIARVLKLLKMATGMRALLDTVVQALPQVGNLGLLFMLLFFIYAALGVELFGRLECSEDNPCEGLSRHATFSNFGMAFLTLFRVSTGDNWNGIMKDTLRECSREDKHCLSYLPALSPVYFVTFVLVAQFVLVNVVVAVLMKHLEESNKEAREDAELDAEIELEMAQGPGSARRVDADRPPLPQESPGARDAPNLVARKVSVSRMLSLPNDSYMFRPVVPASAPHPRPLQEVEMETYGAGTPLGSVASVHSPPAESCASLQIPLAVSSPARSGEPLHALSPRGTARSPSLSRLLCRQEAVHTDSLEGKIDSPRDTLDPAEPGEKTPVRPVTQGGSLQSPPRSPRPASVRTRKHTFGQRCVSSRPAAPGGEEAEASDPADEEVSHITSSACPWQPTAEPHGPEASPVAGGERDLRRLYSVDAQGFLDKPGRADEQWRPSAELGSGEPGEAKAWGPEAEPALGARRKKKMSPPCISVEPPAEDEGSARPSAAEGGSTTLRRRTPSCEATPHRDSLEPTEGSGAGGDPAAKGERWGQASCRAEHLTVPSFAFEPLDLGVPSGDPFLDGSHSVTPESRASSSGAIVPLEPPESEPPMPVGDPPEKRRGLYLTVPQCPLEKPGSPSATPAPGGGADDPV

Row | SMILES | B-score
1 | O=S(=O)(c1cnccc1N1CCN(/N=C/c2ccc(Br)cc2)CC1)N1CCCCC1 | -0.791 (inactive)
2 | O=C(O)c1cnn2c(C(F)(F)F)cc(-c3ccccc3)nc12 | 1.18 (inactive)
3 | O=C(CCCCn1c(=O)[nH]c2ccccc2c1=O)NCc1ccc2c(c1)OCO2 | -0.0333 (inactive)
4 | O=c1cc(N2CCN(Cc3ccccc3)CC2)c(-c2ccccc2)n[nH]1 | 0.119 (inactive)
5 | COc1ccc(COCCN2CCN(S(=O)(=O)c3ccccc3)CCC2=O)cc1 | -0.361 (inactive)
6 | CCn1cc(C(=O)NCC2COc3ccccc3O2)c2cc(OC)c(OC)cc2c1=O (centres undefined) | -0.122 (inactive)
7 | COc1cccc(Nc2nnc(SCC(=O)N3CC(C)OC(C)C3)s2)c1 (centres undefined) | -4.05 (active)
8 | CC(=O)Nc1cccc(/C(C)=N/NC(=O)c2ccccc2Cl)c1 | 0.407 (inactive)
9 | O=C(CSc1nnc(-c2cccs2)n1-c1ccccc1)NCc1ccco1 | 0.148 (inactive)
10 | O=C(COc1ncnc2c(Cl)cc(Cl)cc12)N1CCN(S(=O)(=O)c2ccccc2)CC1 | 0.727 (inactive)
11 | FC(F)(F)c1cc(C(F)(F)F)c2ccc(N3CCN(c4ccccc4)CC3)nc2n1 | -0.29 (inactive)
12 | COc1ccc2c(c1)CCNC2Cc1ccc(OC)c(O)c1 (centres undefined) | 0.0462 (inactive)
13 | O=C(O)CSCc1nc2ccccc2s1 | 1.19 (inactive)
14 | O=C1c2ccccc2NC(c2ccc(-c3cccc(Cl)c3)o2)N1O (centres undefined) | -6.09 (active)
15 | O=C(C1=C[C@H](c2ccc(C(F)(F)F)cc2)C[C@H](OCc2ccc(CO)cc2)O1)N1CCN(Cc2ccccc2)CC1 | -0.906 (inactive)
16 | CNC(=O)CSc1nnc(CCc2ccccc2)n1-c1ccccc1 | -0.00574 (inactive)
17 | CCOc1ccc(OCC)c(-c2c(=O)n(OCc3ccc(Cl)cc3)c3ccccc3[n+]2[O-])c1 | -1.31 (inactive)
18 | COc1ccc(C(F)(F)F)cc1N/C=C\c1nnnn1-c1ccc(C)cc1 | -3.02 (inactive)
19 | CCC(CC)C(=O)N1CC(=O)Nc2ccc(Br)cc2C1c1ccccc1 (centres undefined) | -4.79 (active)
20 | COC(=O)C1=C(C(=O)OC)[C@@H]2N(C)c3ccccc3[C@@]23C[C@@H](C(=O)OC)N(C(=O)c2ccco2)C3=N1 | 0.92 (inactive)
21 | CCOc1ccc(C(CCc2ccccc2)NC(=O)c2ccc(OC)c(OC)c2)cc1OCC (centres undefined) | -1.85 (inactive)
22 | Cc1nn(-c2ccccn2)c2c1C(c1ccncc1)C1=C(CC(C)(C)CC1=O)N2 (centres undefined) | 0.727 (inactive)
23 | CCN(CC)S(=O)(=O)c1cccc(C(=O)Nc2ccccc2)c1 | 0.194 (inactive)

Row | SMILES | B-score
24 | CCOc1ccc(N(CC(=O)NCc2ccc(OC)cc2)S(=O)(=O)c2c(C)noc2C)cc1 | 0.15 (inactive)
25 | Cc1ccc(Cn2c(NC(=O)c3ccco3)nc3ccccc32)cc1 | 1.58 (inactive)
26 | Cc1cnc(NC(=O)CSc2nnc(-c3ccccc3)n2Cc2ccccc2)s1 | -2.37 (inactive)
27 | COC(=O)C1C(=O)NCC1c1ccc(OC)cc1 (centres undefined) | 0.134 (inactive)
28 | O=C(Nc1ccc(Cl)c(Cl)c1)N1CC=C(c2ccccc2)CC1 | -6.72 (active)
29 | CC1(C)S[C@@H]2[C@H](N=CN3CCCCCC3)C(=O)N2[C@H]1C(=O)O | 0.247 (inactive)
30 | O=C(Cc1ccc(S(=O)(=O)N2CCOCC2)s1)NCCC(c1ccccc1)c1ccccc1 | -6.74 (active)
31 | Cc1c(CCO)c(=O)[nH]n1C(=O)c1c(F)cccc1F | 0.442 (inactive)
32 | Cc1ccc(-c2noc(CCC(N)=O)n2)cc1 | 0.127 (inactive)
33 | COC(=O)[C@H](Cc1ccccc1)NC(=O)[C@@H]1C[C@H]1[C@@H](NC(=O)OCc1ccccc1)c1ccccc1 | 0.0644 (inactive)
34 | CC(C)(C)NS(=O)(=O)c1ccc(NC(=O)NC2CCCCC2)cc1 | -0.833 (inactive)
35 | CCS(=O)(=O)c1ccc2oc(SCC(=O)N3c4ccccc4CC3C)nc2c1 (centres undefined) | 0.393 (inactive)
36 | Cc1ccccc1NC(=O)c1ccccc1 | 0.346 (inactive)
37 | COCCCn1c(Cc2csc(Nc3cccc(Cl)c3)n2)nnc1SCC(=O)OC1CCCCC1 | -7.39 (active)
38 | Cc1ccc(/C=N/NC(=O)c2sccc2OCc2ccc(F)cc2)cc1 | -0.514 (inactive)
39 | C=CCOC(=O)C1=C[C@H](c2ccc(Br)cc2)C[C@H](OCCCCO)O1 | -0.545 (inactive)
40 | C/C(=N\NC(=O)c1ccccc1C)c1ccc(N2CCOCC2)cc1 | -0.0283 (inactive)
41 | COc1ccc(OC)c(/C=N/NC(=O)CSc2nnc(C)n2-c2ccccc2)c1 | 2 (inactive)
42 | O=C(NCN1CCN(CCO)CC1)c1cnccn1 | 0.423 (inactive)
43 | Cc1ccc(C(C(=O)NCc2ccco2)N(CC2CCCO2)C(=O)Cn2nnc3ccccc32)cc1 (centres undefined) | 0.195 (inactive)
44 | COCCCn1c(SCC(=O)Nc2ccccc2)nnc1-c1ccncc1 | -1.03 (inactive)
45 | CCc1ccc2c(c1)cc(CN(C(=S)Nc1ccccc1Cl)C1CC1)c1nnnn12 | 0.523 (inactive)
46 | N=c1n(Cc2ccc(Cl)cc2)c2ccccc2n1CC(O)c1ccco1 (centres undefined) | -3.51 (active)

Row | SMILES | B-score
47 | CCC(C)[C@@H](C(=O)N1CCNCC1)n1cc(CCCCN)nn1 (some centres undefined) | 0.219 (inactive)
48 | O=C(Cc1ccccc1)N/N=C/c1ccc(Cl)cc1Cl | -0.673 (inactive)
49 | CCCCOC(=O)c1ccc(N2C(=O)CC(N3CCN(C/C=C/c4ccccc4)CC3)C2=O)cc1 (centres undefined) | -6.05 (active)
50 | O=C(ON=C1CCN(S(=O)(=O)c2ccccc2)CC1)c1ccc(Cl)cc1 | 0.782 (inactive)
51 | Cn1nc(C(F)(F)F)c(C(=O)Nc2cccc(C(F)(F)F)c2)c1SCc1ccc(Cl)cc1 | -4.7 (inactive)
52 | NC(=O)C1=C[C@@H](c2csc3ccccc23)C[C@@H](OCc2ccc(CO)cc2)O1 | -0.0524 (inactive)
53 | COc1ccc(C(=O)Nc2ccccc2C(=O)N/N=C/c2ccc(O)c(OC)c2)cc1 | 0.134 (inactive)
54 | O=C(CN1CCN(CC(=O)Nc2ccc3c(c2)OCO3)CC1)Nc1ccc(F)cc1 | 2.27 (inactive)
55 | COc1cccc(CNc2nc3nc4c(c(=O)n3[nH]2)CCC4)c1 | -0.11 (inactive)
56 | COc1ccc(CCNC(=O)C2CCCN(Cc3nc(-c4cccc(Cl)c4)oc3C)C2)cc1OC (centres undefined) | -3.48 (active)
57 | Cc1ccc(Cn2c(C)nc3c(c2=O)c2nc4ccccc4nc2n3Cc2ccco2)cc1 | -6.69 (active)
58 | Cc1ccc(C(=O)N/N=C/c2sc(=O)n(Cc3cccc(C(=O)O)c3)c2Cl)cc1 | 2.4 (inactive)
59 | COc1ccccc1N(C(=O)Cn1nnc2ccccc21)C(C(=O)NCc1ccco1)c1ccc(C)o1 (centres undefined) | -6.1 (active)
60 | CC(C)(C)NC(=O)C(c1ccco1)N(Cc1ccc2c(c1)OCO2)C(=O)Cn1nnc2ccccc21 (centres undefined) | -1.57 (inactive)
61 | C=CCn1c(-c2ccc(Cl)cc2)ccc(C#N)c1=O | -1.56 (inactive)
62 | CCO[C@H]1OC(C(=O)O)=C[C@@H](C2CCCCC2)[C@@H]1CCCO | -0.908 (inactive)
63 | CCOC(=O)c1ccccc1NC(=O)c1c(N)n(C)c(=O)[nH]c1=O | 1.01 (inactive)
64 | COc1cc(/C=N/NC(=O)Nc2ccccc2)ccc1OCCOc1ccccc1C | -1.44 (inactive)
65 | c1ccc(CSc2nnc(-c3ccco3)n2Cc2ccccc2)cc1 | -4.26 (active)
66 | CC(C)(C)NCC(O)COc1cccc2[nH]c(=O)[nH]c12 (centres undefined) | 2.63 (inactive)
67 | COC(=O)CN(c1nc(C)c(Cl)c(OC)n1)S(=O)(=O)c1ccc(C)cc1 | -3.54 (active)
68 | CCC(=O)NC(=Nc1nc2ccccc2s1)NC(=O)CC | -0.485 (inactive)
69 | CC1CCN(c2nc3c(c(=O)[nH]c(=O)n3C)n2CCCc2ccccc2)CC1 | -5.1 (active)

Row | SMILES | B-score
70 | c1ccc(Nc2n[nH]nc2-c2ccccc2)cc1 | -7.14 (active)
71 | COc1ccc(C(C(=O)NCc2ccccc2)N(Cc2cccs2)C(=O)c2cnccn2)cc1 (centres undefined) | -0.0118 (inactive)
72 | CC(C)C[C@H](CO)Nc1nc(N(C)c2cccc(Cl)c2)c2ncn(C(C)C)c2n1 | -3.33 (active)
73 | O=C(CCc1ccc(S(=O)(=O)NC2CCCCC2)cc1)NCc1ccccc1 | -2.7 (inactive)
74 | Cc1ccc(-c2csc(N(Cc3ccco3)C(=O)c3cccs3)n2)cc1 | -1.85 (inactive)
75 | C=C(C)Cn1c(SCC(=O)NCc2ccco2)nc2sc3c(c2c1=O)CCC3 | -0.92 (inactive)
76 | Cc1nc(C)c(C(=O)N(c2ccc(C)c(C)c2)C(C(=O)NCc2ccco2)c2ccccc2)s1 (centres undefined) | -0.655 (inactive)
77 | COc1cc(C2OC(c3cc(OC)c(OC)c(OC)c3)C(C)C2C)cc(OC)c1OC (centres undefined) | -2.38 (inactive)
78 | CCN1C(=O)N[C@@H](c2ccccc2)[C@H](C(C)=O)[C@H]1C | 0.0204 (inactive)
79 | COC(=O)C1(O)CC(C(C)C)=NN1C(=O)c1ccc(Cl)cc1 (centres undefined) | -0.542 (inactive)
80 | COc1ccc(C(=O)Nc2ncc3c(n2)-c2ccccc2CC3)cc1 | 0.00103 (inactive)
81 | Cc1nnc(NC(=O)CSc2nc(C3CCCCC3)nc3ccccc23)s1 | -0.12 (inactive)
82 | Cc1ccc(N(CC(=O)Nc2cccc(N(C)S(C)(=O)=O)c2)S(C)(=O)=O)cc1 | 1.01 (inactive)
83 | O=C(CN1CCN(C(=O)c2ccco2)CC1)Nc1ccc2c(c1)OCO2 | 0.902 (inactive)
84 | O=C(NCC1CCCO1)/C(=C\c1ccco1)NC(=O)c1ccccc1 (centres undefined) | 0.14 (inactive)
85 | COc1ccc(NCc2nnc(SCc3ccccc3)n2-c2ccc(OC)cc2)cc1 | -3.07 (inactive)
86 | CCn1c(O)c(N=NC2=NC(=O)CS2)c2cc(C)ccc21 | -4.99 (active)
87 | Cc1ccc(S(=O)(=O)Oc2ccc(/C=N/NC(=O)c3c(Cl)cnn3C)cc2)cc1 | 0.419 (inactive)
88 | Cc1ccc(C)c(N(CC(=O)NCc2ccco2)C(=O)CCC(=O)Nc2ccccn2)c1 | -2.66 (inactive)
89 | CC(C)CC(CO)N1CCN(C(=O)c2ccc(Cl)cc2Cl)CCC1=O (centres undefined) | 0.363 (inactive)
